A selection: hits, their analogues and other compounds. The true share with any hit is near 2.6%.
uPA surface inh: blocks generation of uPA at the cell surface; cell surface uPA generation assay, qHTS; Potency, µM (series often up to 38.3 µM), usual class: inhibitors; actives 0.31% (n = 330,000); active = well fitted inhibition curve with a large enough effect; inconclusive = small, poorly fitted or top-dose-only effect; inactive = no such curve, though single readings can be large or run the other way; tested in mouse RAW 264.7 cells; note: nearly all actives have a fitted effect of over 55% in size
HepG2 tox-1: HepG2 cytotoxicity, counter-screen for TGF-b inhibitors; HepG2 CAGA-GFP viability, ATP luminescence, 18 h; Potency, µM (doses to about 46.1 µM), most hits filed as cytotoxic; actives 0.76% (n = 410,000); AID 588856
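HepG2 CAGA-GFP cells (1000/well, DMEM with 1% FBS) received compound, then TGF-beta at 500 pg/mL final, and were incubated 18 hours at 37 degrees C. Viability was read by CellTiter-Glo luminescence. Media-only wells were set as complete cell-killing and DMSO as no toxicity.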
ATXN viability: viability counter-screen for ATXN expression inhibitors. S2 cells (HEK-293 line with an ATXN2-luciferase reporter) viability, CellTiter-Fluor protease fluorescence, 24 h. Potency, µM (titrated, usually from 56.7 µM), actives largely listed as cytotoxic. actives 0.49% (n = 400,000); note: nearly all actives have a fitted effect of over 40% in size
TGFb SMAD3 inh: inhibitors of TGF-b signaling. HepG2 CAGA-GFP TGF-b/SMAD3 reporter, GFP fluorescence, 18 h; TGF-beta stimulated, 500 pg/mL final. Potency, µM (doses to about 46.1 µM), most hits filed as inhibitors. actives 1.2% (n = 410,000); note: nearly all actives have a fitted effect of over 65% in size
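HEPG2 CAGA-GFP reporter cells (1000/well, DMEM with 1% FBS) received compounds, then recombinant TGF-beta at 500 pg/mL final for 18 hours at 37 degrees C. Per-cell GFP summed per well was normalised to unstimulated and stimulated DMSO controls before curve fitting.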
ATXN2 expr inh: reduces ATXN2 reporter expression in HEK-293 cells. AID 1745845. Potency, µM (top dose mostly 57 µM), actives largely listed as inhibitors. HEK-293 ATXN2-luciferase reporter, luminescence, 24 h. actives 0.72% (n = 360,000); note: nearly all actives have a fitted effect of over 55% in size
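ATXN2-luciferase reporter cells (luciferase flanked by upstream and downstream ATXN2 gene portions) were treated 24 h at 37 °C with compounds at up to 57 uM. SteadyGlo luminescence gave expression; GF-AFC fluorescence gave viability.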
Giardia killer: Giardia lamblia killing; Giardia lamblia trophozoite viability; activity change, % at 7.66 µM, hits read low; actives 0.15% (n = 340,000); AID 540267; in the data active = activity change below about -80%; inconclusive = between about -30% and that limit;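 note: parasites exposed to compound for two days anaerobically before the ATP read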
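Anaerobic 48 hrs incubation at 37 deg C of 100 trophozoites/well with test compounds; ATPLite 1-Step luminescence, 15-30 min RT, reports cellular ATP as viability.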
TGFb CAGA inh: TGF-b pathway inhibition, cherry-pick retest; AID 720534; actives 63% (n = 1,600); Potency, µM (doses to about 46.1 µM), hits mostly inhibitors; HepG2 CAGA-GFP TGF-b reporter, GFP fluorescence, 18 h; cells stimulated with TGF-beta, 500 pg/mL; shares compounds with TGFb SMAD3 inh; note: nearly all actives have a fitted effect of over 65% in size
HepG2 tox-2: counter-screen for TGF-b inhibitors: cytotoxicity in HepG2 cells; shares compounds with TGFb SMAD3 inh; HepG2 CAGA-GFP viability, ATP luminescence, 18 h; cells stimulated with TGF-beta, 500 pg/mL; Potency, µM (top dose mostly 46.1 µM), actives largely listed as inhibitors; actives 27% (n = 1,600); AID 720535; note: nearly all actives have a fitted effect of over 70% in size
TGFb CCL64 inh: orthogonal confirmation of TGF-b inhibitors in CCL64 cells. shares compounds with TGFb SMAD3 inh. CCL64 CAGA-GFP reporter, TGF-b stimulated, GFP fluorescence, 18 h. Potency, µM (doses to about 46.1 µM), actives largely listed as inhibitors. actives 41% (n = 1,600). AID 720536; note: nearly all actives have a fitted effect of over 65% in size
TGFb COP inh: TGF-b inhibition validated with COP promoter; shares compounds with TGFb SMAD3 inh; Potency, µM (top dose mostly 46.1 µM), hits mostly inhibitors; HepG2 COP-GFP TGF-b reporter, GFP fluorescence, 18 h; cells stimulated by added recombinant TGF-beta; AID 720537; actives 3% (n = 1,600); note: nearly all actives have a fitted effect of over 70% in size
Each line names hits and unclear results; the compound was inactive in the other large screens (follow-up assays come after a bar, where shown). Unless noted, calls come from the whole dose curve; as a rule, active = well fitted curve in the direction sought with a large enough effect; inconclusive = small, poorly fitted or top-dose-only effect, or another doubt; inactive = no such curve, though single readings can be large; an effect the other way counts as inactive or inconclusive.

CCOC(=O)CCS(=O)(=O)c1nc(-c2ccccc2)cc(C(F)(F)F)n1	TGFb SMAD3 inh inconclusive, ATXN2 expr inh inconclusive (no result: ATXN viability)
O=CNc1cc(-c2ccoc2)cn2c(-c3ccc(F)cc3)cnc12	TGFb SMAD3 inh 10µM (no result: uPA surface inh, Giardia killer) | TGFb CAGA inh inconclusive | HepG2 tox-2 inactive | TGFb CCL64 inh inconclusive | TGFb COP inh inactive
CCCCCn1cc2c(c1-c1ccc(Br)cc1)c(=O)n(C)c(=O)n2C	TGFb SMAD3 inh inconclusive (no result: uPA surface inh, Giardia killer)
COc1cc(C2C(C#N)=C(N)N(N(C)C)C3=C2C(=O)CC(C)(C)C3)cc(OC)c1OC (stereo not drawn)	none
CC1Cn2cc(C(=O)Nc3ccccc3C(F)(F)F)c(=O)c3c(Cl)ccc(c32)O1 (stereo not drawn)	none (no result: uPA surface inh, ATXN viability, ATXN2 expr inh, Giardia killer)
CCn1nc([N+](=O)[O-])c(C(C#N)c2nc3cc(C(F)(F)F)ccc3s2)c(Cl)c1=O (stereo not drawn)	TGFb SMAD3 inh 0.35µM, ATXN2 expr inh inconclusive (no result: uPA surface inh, ATXN viability) | TGFb CAGA inh 3.3µM | HepG2 tox-2 8.2µM | TGFb CCL64 inh 5.2µM | TGFb COP inh inactive
Cc1ccc(S(=O)(=O)N2C[C@]3(O)C[C@@H]4C(=O)N(c5ccccc5)C(=O)[C@@H]4C[C@]3(OC(=O)NC3CCCC3)C2)cc1	none (no result: uPA surface inh, Giardia killer)
COc1ccc(C(=O)CC(=O)c2ccc(C(C)(C)C)cc2)cc1	ATXN2 expr inh inconclusive
CCN1CCN(c2ccc(S(=O)(=O)N3CCCCC3)cc2NC(=O)c2ccc([N+](=O)[O-])s2)CC1	ATXN viability inconclusive, TGFb SMAD3 inh 8.91µM, ATXN2 expr inh 25.1µM, Giardia killer inconclusive | TGFb CAGA inh 16.4µM | HepG2 tox-2 inconclusive | TGFb CCL64 inh inconclusive | TGFb COP inh inconclusive
CCC(=O)Nc1ccc(C)cc1-c1nc2ccccc2n(CC(=O)c2ccc(C)cc2)c1=O	none (no result: uPA surface inh, ATXN viability, ATXN2 expr inh, Giardia killer)
Cc1ccc(Nc2c(-c3ccccc3O)nc3cnccn23)cc1	none
Nc1ncnc2c1ncn2C1C=C(CO)C(O)C1O (stereo not drawn)	HepG2 tox-1 10µM, ATXN viability inconclusive, TGFb SMAD3 inh 8.9µM, ATXN2 expr inh inconclusive | TGFb CAGA inh inconclusive | HepG2 tox-2 0.13µM | TGFb CCL64 inh inconclusive | TGFb COP inh inactive
Cc1cc(C)c(NC(=O)CSc2ccc(-c3sc(-c4ccccc4)nc3C)nn2)c(C)c1	none (no result: uPA surface inh, ATXN viability, ATXN2 expr inh, Giardia killer)
COc1cccc(NC(=O)C2CCN(S(=O)(=O)c3ccc4c(c3)CC(C)N4C(C)=O)CC2)c1 (stereo not drawn)	none
COC(=O)CCS(=O)(=O)c1nc(-c2ccccc2)cc(C(F)(F)F)n1	HepG2 tox-1 14.1µM, TGFb SMAD3 inh 5.01µM, ATXN2 expr inh inconclusive (no result: uPA surface inh, ATXN viability) | TGFb CAGA inh 4.61µM | HepG2 tox-2 14.6µM | TGFb CCL64 inh 2.06µM | TGFb COP inh inconclusive
Cc1nnc(SC(=O)N2c3ccccc3Sc3ccccc32)s1	uPA surface inh inconclusive, TGFb SMAD3 inh 7.1µM, ATXN2 expr inh 25µM (no result: ATXN viability) | TGFb CAGA inh 12µM | HepG2 tox-2 15µM | TGFb CCL64 inh 3.3µM | TGFb COP inh inconclusive
Cn1cc(-c2cnc3c(NC=O)cc(-c4cccc(C(F)(F)F)c4)cn23)cn1	TGFb SMAD3 inh 11µM (no result: uPA surface inh, Giardia killer) | TGFb CAGA inh 23µM | HepG2 tox-2 inactive | TGFb CCL64 inh inconclusive | TGFb COP inh inactive
O=[N+]([O-])c1nn(-c2ccc3c(c2)OCCO3)n(O)c1=NCc1ccc(F)cc1	TGFb SMAD3 inh inconclusive, Giardia killer inconclusive
C[C@@H](C(=O)NCCc1ccccc1)N1C(=O)N2CCc3c([nH]c4ccccc34)[C@@]2(C)C1=O	ATXN viability inconclusive, TGFb SMAD3 inh 10µM | TGFb CAGA inh 16µM | HepG2 tox-2 inconclusive | TGFb CCL64 inh inconclusive | TGFb COP inh inactive
O=C(NCc1ccco1)c1nc2c(nnn2Cc2ccccc2Cl)c(=O)[nH]1	ATXN viability inconclusive, TGFb SMAD3 inh 2.82µM, ATXN2 expr inh 15.8µM | TGFb CAGA inh 5.8µM | HepG2 tox-2 inconclusive | TGFb CCL64 inh 8.2µM | TGFb COP inh inactive
Cc1ccc(N2C(=O)CCSC23C(=O)N(Cc2ccccc2)c2ccccc23)cc1 (stereo not drawn)	TGFb SMAD3 inh inconclusive (no result: uPA surface inh, ATXN viability, ATXN2 expr inh, Giardia killer)
Cc1ccc(-c2csc(Cc3nc(-c4cc5ccccc5oc4=O)cs3)n2)cc1	TGFb SMAD3 inh inconclusive | TGFb CAGA inh inconclusive | HepG2 tox-2 inactive | TGFb CCL64 inh inactive | TGFb COP inh inactive
CC(C)(C)CN1CCN(Cc2nc(-c3ccc(F)cc3)cs2)CC1CCO (stereo not drawn)	TGFb SMAD3 inh inconclusive | TGFb CAGA inh inconclusive | HepG2 tox-2 inconclusive | TGFb CCL64 inh inactive | TGFb COP inh inactive
c1ccc2c(c1)ccc1ccccc12	none
Cc1cccc(N2CCN(CC(=O)NCC3CCCCC3)CC2)c1C	TGFb SMAD3 inh 10µM | TGFb CAGA inh inactive | HepG2 tox-2 inactive | TGFb CCL64 inh inconclusive | TGFb COP inh inactive
Nc1ncnc2nc(SCC(=O)Nc3ccccc3F)[nH]c12	TGFb SMAD3 inh 7.94µM | TGFb CAGA inh 10.3µM | HepG2 tox-2 inactive | TGFb CCL64 inh 16.4µM | TGFb COP inh inactive
CCOc1ccc(C(CN2CCOCC2)C(C)=O)cc1OC (stereo not drawn)	TGFb SMAD3 inh 2.5µM, ATXN2 expr inh inconclusive (no result: uPA surface inh, Giardia killer) | TGFb CAGA inh inconclusive | HepG2 tox-2 16µM | TGFb CCL64 inh 16µM | TGFb COP inh inconclusive
Nc1ncnc2c1ncn2[C@@H]1O[C@H](CO)C[C@H]1O	uPA surface inh inconclusive
CCCCn1c(SCC(=O)c2ccccc2)nc2c(sc3ccccc32)c1=O	none (no result: uPA surface inh, Giardia killer)
CCOc1cc(C(=O)Oc2cc(C)[nH]c(=O)c2[N+](=O)[O-])cc(OCC)c1OCC	none (no result: ATXN2 expr inh)
C[C@H](CO)N1C[C@H](C)[C@H](CN(C)Cc2ccccc2)Oc2c(NC(=O)Nc3ccc(F)cc3)cccc2C1=O	uPA surface inh inconclusive, ATXN viability inconclusive, TGFb SMAD3 inh inconclusive, ATXN2 expr inh inconclusive
COc1ccc(NC(=O)c2c(Nc3ccccc3)sc(C(=O)c3ccc(F)cc3)c2N)cc1	TGFb SMAD3 inh 3.2µM, ATXN2 expr inh inconclusive | TGFb CAGA inh inactive | HepG2 tox-2 inactive | TGFb CCL64 inh inconclusive | TGFb COP inh inactive
O=C1c2ccccc2NC(c2ccc(OCc3ccccc3)c(OCc3ccccc3)c2)N1Cc1ccco1 (stereo not drawn)	none (no result: uPA surface inh, ATXN viability, ATXN2 expr inh)

Compound activity from PubChem.
